A number with no mark means an inactive call. Results filed as inconclusive are left out. A call without a number means that no potency is given here. Activity calls are given as the source filed them. Unless noted, the call rests on the fitted dose curve; in most records, active means well fitted curve in the direction sought with a large enough effect in the repeat runs; inconclusive means weak or mixed curves; inactive means no such curve, though single readings can be large; an effect the other way counts as inactive or inconclusive.
Key:
[1] = qHTS assay to identify small molecule agonists of the sonic hedgehog signaling (Shh) pathway (AID 1259368; calls by dose curve;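 further: NIH/3T3-derived 3T3Gli1-Luc cells carrying a stable Gli1-driven firefly luciferase reporter; series mostly up to about 92 µM; nearly all actives have a fitted effect of over 15% in size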)
Method in brief: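 Quantitative high-throughput format using a Gli1-driven firefly luciferase reporter line derived from NIH/3T3 cells. After a 24 hr compound treatment at 37 C and 5% CO2, luminescence reported Gli1 response element activity.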

[2] = qHTS assay to identify small molecule antagonists of the sonic hedgehog signaling (Shh) pathway (AID 1259369; calls by dose curve; further: nearly all actives have a fitted effect of over 45% in size)
Method in brief: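 Stable Gli1-Luc reporter NIH/3T3 clone; quantitative HTS in stimulated mode with conditioned medium. Luminescence measured after 24hr compound treatment at 37 C.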

[3] = target: Estrogen receptor beta (Homo sapiens) (UniProt Q92731); test: qHTS assay to identify small molecule agonists of the estrogen receptor beta (ER-beta) signaling pathway (AID 1259377; active means well fitted activation curve with a large enough effect in the signal ratio in the repeat runs, not every such curve was filed as active; the % refers to the signal ratio)
Estrogen receptor beta (Homo sapiens), sequence (Q92731 whole entry, looked up): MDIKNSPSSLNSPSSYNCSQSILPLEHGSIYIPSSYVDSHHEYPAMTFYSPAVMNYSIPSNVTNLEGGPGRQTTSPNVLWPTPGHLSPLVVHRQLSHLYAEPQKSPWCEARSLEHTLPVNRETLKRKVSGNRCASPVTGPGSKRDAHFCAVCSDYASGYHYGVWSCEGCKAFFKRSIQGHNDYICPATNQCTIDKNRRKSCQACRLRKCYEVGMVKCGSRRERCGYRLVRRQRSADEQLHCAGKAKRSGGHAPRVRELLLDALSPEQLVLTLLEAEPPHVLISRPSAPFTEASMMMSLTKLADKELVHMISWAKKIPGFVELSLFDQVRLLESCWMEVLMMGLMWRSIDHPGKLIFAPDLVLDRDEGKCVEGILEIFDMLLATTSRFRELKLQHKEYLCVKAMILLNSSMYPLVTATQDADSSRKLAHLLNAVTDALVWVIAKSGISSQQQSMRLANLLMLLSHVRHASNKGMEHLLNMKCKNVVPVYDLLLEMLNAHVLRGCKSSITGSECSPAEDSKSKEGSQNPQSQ
Method in brief: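 ER-beta-UAS-bla HEK293T (GripTite) cells carrying a UAS-driven beta-lactamase reporter, in medium with 2% charcoal-stripped FBS, were exposed to compounds for 16 hr at 37C; LiveBLAzer B/G FRET substrate was then added and fluorescence read after 2 hours at room temperature.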

[4] = qHTS assay to identify small molecule agonists of the androgen receptor (AR) signaling pathway in the presence of an antagonist - cell viability counter screen (AID 1259379);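 further: MDA-kb2 human breast cancer cells carrying an MMTV luciferase reporter; series mostly up to about 92 µM; nearly all actives have a fitted effect of over 25% in size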
Method in brief: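 Nilutamide-containing (3.0uM final) MDA-kb2 cultures, 3,000 cells/well, were treated with compounds across 15 concentrations. After 16 hr at 37C with no CO2, cell viability was determined by CellTiter-Fluor fluorescence in the luciferase assay wells.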

[5] = qHTS assay to identify small molecule agonists of the estrogen receptor beta (ER-beta) signaling pathway - cell viability counter screen (AID 1259380); further: nearly all actives have a fitted effect of over 30% in size; further: potency means the concentration at half of the fitted maximal effect
Method in brief: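 Steps: plate ER-beta-UAS-bla HEK293T cells, rest 6 hr; add compounds in DMSO; incubate 16 hr at 37C, 5% CO2; add FRET substrate 2 hr; add CellTiter-Glo, wait 30 min at room temperature; read luminescence.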

[6] = qHTS assay to identify small molecule antagonists of the estrogen receptor beta (ER-beta) signaling pathway - cell viability counter screen (AID 1259382); further: series mostly up to about 92 µM; nearly all actives have a fitted effect of over 55% in size
Method in brief: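 Viability is scored by CellTiter-Glo luminescence (30 min, room temperature) in ER-beta-UAS-bla HEK293T wells already read for reporter fluorescence. Compound exposure lasts 16 hr at 37C alongside 1nM 17-beta-estradiol in charcoal-stripped serum medium.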

[7] = target: Estrogen receptor (Homo sapiens) (UniProt P03372); test: qHTS assay to identify small molecule agonists of the estrogen receptor alpha (ER-alpha) signaling pathway in the presence of an antagonist (AID 1259383; calls by dose curve; further: top concentration of the series differs between compounds; nearly all actives have a fitted effect of over 15% in size)
Estrogen receptor (Homo sapiens), sequence (P03372 whole entry, looked up): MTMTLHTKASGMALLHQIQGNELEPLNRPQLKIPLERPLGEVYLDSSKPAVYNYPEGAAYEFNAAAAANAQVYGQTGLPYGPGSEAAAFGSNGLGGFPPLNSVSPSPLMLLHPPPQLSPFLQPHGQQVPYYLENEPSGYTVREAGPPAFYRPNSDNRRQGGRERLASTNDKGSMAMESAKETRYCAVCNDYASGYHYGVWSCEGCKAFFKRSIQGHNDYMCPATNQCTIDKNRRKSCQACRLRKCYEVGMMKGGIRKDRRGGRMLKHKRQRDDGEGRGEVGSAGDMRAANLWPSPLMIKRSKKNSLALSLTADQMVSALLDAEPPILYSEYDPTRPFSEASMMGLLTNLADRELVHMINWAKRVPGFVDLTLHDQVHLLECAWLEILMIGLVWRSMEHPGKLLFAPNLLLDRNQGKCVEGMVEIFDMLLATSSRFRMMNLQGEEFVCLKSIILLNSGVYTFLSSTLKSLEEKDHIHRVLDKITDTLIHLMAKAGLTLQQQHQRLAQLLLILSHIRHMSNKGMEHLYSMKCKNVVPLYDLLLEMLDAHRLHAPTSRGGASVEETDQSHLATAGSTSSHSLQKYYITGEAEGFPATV
Method in brief: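 Readout was ERE-driven luciferase luminescence in VM7Luc4E2 cells, which express full-length ER-alpha endogenously. Compounds were tested at 15 concentrations for 22hr alongside 10.0nM ICI-182,780 (final concentration).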

[8] = qHTS assay to identify small molecule agonists or antagonists of the thyroid stimulating hormone receptor (TSHR) signaling pathway - wild type cell line counter screen (AID 1259384; calls by dose curve)
Method in brief: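 Wild-type Hek293 cells, 800/well, 18 h at 37C, then compound with Ro20-1724 for 30 min RT. cAMP by HTRF (cAMP-d2/anti-cAMP cryptate), 1 h RT, fluorescence read. 15 concentrations, triplicates.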

[9] = target: Thyrotropin receptor (Homo sapiens) (UniProt P16473); test: qHTS assay to identify small molecule antagonists of the thyroid stimulating hormone receptor (TSHR) signaling pathway (AID 1259385; calls by dose curve; further: nearly all actives have a fitted effect of over 20% in size)
Thyrotropin receptor (Homo sapiens), sequence (P16473 whole entry, looked up): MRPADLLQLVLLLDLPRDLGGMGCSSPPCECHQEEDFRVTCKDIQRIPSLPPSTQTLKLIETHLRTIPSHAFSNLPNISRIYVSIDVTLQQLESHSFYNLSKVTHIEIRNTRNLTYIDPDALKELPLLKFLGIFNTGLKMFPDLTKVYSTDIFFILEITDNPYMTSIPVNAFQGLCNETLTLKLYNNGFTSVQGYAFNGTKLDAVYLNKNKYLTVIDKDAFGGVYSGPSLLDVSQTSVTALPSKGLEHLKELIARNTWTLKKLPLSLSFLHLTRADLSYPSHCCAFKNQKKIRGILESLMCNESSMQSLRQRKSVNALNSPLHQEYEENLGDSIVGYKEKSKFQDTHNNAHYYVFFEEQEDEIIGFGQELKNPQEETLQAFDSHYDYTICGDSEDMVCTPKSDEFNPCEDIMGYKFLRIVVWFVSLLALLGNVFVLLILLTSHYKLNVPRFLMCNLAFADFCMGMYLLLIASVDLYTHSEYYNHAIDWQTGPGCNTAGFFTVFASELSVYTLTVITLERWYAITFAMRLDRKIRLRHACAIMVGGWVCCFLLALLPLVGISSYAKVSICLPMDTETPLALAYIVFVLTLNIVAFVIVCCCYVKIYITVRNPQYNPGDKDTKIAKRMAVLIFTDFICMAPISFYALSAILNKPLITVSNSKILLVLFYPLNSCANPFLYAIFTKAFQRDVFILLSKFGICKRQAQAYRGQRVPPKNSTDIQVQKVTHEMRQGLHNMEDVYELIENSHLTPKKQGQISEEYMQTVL
Method in brief: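 TSHR-HEK293 cells (800/well) plated 18 h, then compounds with Ro20-1724 and TSH at 1.5 ng/mL final, 30 min at room temperature. cAMP quantified by HTRF (cAMP-d2/anti-cAMP-cryptate, 1 h); 15 concentrations in triplicate.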

[10] = qHTS assay to identify small molecule agonists of the estrogen receptor alpha (ER-alpha) signaling pathway in the presence of an antagonist - cell viability counter screen (AID 1259386);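 further: series mostly up to about 92 µM; cells exposed to compounds for 22 h at 37 °C before the viability read; nearly all actives have a fitted effect of over 30% in size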
Method in brief: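 In this counter screen, compound effects on VM7Luc4E2 viability were tested in the presence of the antagonist ICI-182,780 at 10.0nM final. Compounds were dosed at 15 concentrations, exposure lasted 22hr, and the CellTiter-Fluor signal was read.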

[11] = target: Progesterone receptor (Homo sapiens) (UniProt P06401); test: qHTS assay to identify small molecule agonists of the progesterone receptor (PR) signaling pathway (AID 1346784; calls by dose curve; further: nearly all actives have a fitted effect of over 30% in size)
Progesterone receptor (Homo sapiens), sequence (P06401 whole entry, looked up): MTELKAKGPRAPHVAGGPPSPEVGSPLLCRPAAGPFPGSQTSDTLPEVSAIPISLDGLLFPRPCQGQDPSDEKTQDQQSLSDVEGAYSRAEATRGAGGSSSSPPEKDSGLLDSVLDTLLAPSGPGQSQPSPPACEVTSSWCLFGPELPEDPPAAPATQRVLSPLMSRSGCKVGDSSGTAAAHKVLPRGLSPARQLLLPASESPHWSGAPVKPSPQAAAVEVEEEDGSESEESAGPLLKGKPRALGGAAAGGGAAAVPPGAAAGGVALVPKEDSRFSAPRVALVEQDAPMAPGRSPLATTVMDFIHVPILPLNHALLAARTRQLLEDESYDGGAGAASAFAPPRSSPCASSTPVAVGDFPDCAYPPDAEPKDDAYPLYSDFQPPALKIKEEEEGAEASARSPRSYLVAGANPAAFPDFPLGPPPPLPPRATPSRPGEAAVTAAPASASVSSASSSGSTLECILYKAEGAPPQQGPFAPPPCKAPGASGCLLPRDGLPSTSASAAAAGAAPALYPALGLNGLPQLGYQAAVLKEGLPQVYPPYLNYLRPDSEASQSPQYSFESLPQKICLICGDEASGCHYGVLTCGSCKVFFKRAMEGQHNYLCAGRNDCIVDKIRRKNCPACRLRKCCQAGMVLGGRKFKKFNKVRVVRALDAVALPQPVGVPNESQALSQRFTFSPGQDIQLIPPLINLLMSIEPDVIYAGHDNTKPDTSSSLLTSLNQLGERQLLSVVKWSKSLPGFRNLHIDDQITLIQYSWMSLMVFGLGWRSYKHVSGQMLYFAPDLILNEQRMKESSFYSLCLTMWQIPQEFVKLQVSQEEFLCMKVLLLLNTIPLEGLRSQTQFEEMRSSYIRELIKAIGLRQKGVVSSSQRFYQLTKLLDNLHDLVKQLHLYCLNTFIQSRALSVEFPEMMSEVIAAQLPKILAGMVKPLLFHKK
Method in brief: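 PR-UAS-bla HEK 293T cells carrying a UAS-driven beta-lactamase reporter were seeded in medium with 2% charcoal-stripped FBS, preincubated 6 hr at 37C, then exposed to compounds in DMSO for 16 hr; agonism was read by LiveBLAzer B/G FRET fluorescence.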

[12] = target: Progesterone receptor (Homo sapiens) (UniProt P06401); test: qHTS assay to identify small molecule antagonists of the progesterone receptor (PR) signaling pathway (AID 1346795; active means well fitted inhibition curve with a large enough effect in the signal ratio in the repeat runs, not every such curve was filed as active; the % refers to the signal ratio)
Method in brief: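 PR-UAS-bla HEK293T cells carrying a UAS-driven beta-lactamase reporter were plated in medium with 2% charcoal-stripped FBS and rested 6 hr at 37C. Compounds were added with 1 nM R5020 (final) for 16 hr, then FRET substrate loaded 2 hr at room temperature.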

[13] = qHTS assay to identify small molecule antagonists of the TGF-beta/Smad signaling pathway - cell viability counter screen (AID 1346824); further: nearly all actives have a fitted effect of over 50% in size
Method in brief: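 SBE-bla HEK 293T cells, incubated overnight, then compound plus 0.25 ng/mL TGF-beta1 (stock added) for 5 hr at 37 C. Viability was read in the same wells by CellTiter-Glo luminescence after 30 min at room temperature.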

[14] = qHTS assay to identify small molecule agonists of the TGF-beta/Smad signaling pathway - cell viability counter screen (AID 1346829); further: top concentration of the series differs between compounds; nearly all actives have a fitted effect of over 45% in size
Method in brief: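 HEK 293T SBE-bla line, 5 hr compound exposure at 37 C, multiplexed CellTiter-Glo viability read by luminescence.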

[15] = qHTS assay to identify small molecule agonists of the TGF-beta/Smad signaling pathway (AID 1346859; active means well fitted activation curve with a large enough effect in the signal ratio in the repeat runs, not every such curve was filed as active; the % refers to the signal ratio; further: series mostly up to about 77 µM)
Method in brief: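 HEK 293T cells stably carrying a beta-lactamase reporter driven by the Smad binding element were seeded overnight, exposed to DMSO-dissolved compounds for 5 hr at 37 C, 5% CO2, then loaded with FRET substrate for 2 hr at room temperature.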

[16] = target: Thyrotropin-releasing hormone receptor (Homo sapiens) (UniProt P34981); test: qHTS assay to identify small molecule antagonists of the thyrotropin-releasing hormone receptor (TRHR) signaling pathway (AID 1346877; active means well fitted inhibition curve with a large enough effect in the repeat runs, not every such curve was filed as active; further: series mostly up to about 51 µM)
Thyrotropin-releasing hormone receptor (Homo sapiens), sequence (P34981 whole entry, looked up): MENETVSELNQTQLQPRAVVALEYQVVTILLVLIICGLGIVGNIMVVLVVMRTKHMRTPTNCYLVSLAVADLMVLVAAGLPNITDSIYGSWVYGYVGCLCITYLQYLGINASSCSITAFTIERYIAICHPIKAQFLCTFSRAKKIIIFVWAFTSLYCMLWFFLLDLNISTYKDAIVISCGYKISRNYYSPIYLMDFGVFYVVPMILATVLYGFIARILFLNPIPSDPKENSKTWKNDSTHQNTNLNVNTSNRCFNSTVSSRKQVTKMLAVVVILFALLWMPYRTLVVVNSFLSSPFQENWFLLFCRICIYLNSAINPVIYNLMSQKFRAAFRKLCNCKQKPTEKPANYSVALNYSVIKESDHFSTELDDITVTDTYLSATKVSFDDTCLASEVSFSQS
Method in brief: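 Kinetic fluorescence (3 min, 1 s resolution) following stimulation with TRH at 1 nM final; HEK293 cells bearing human TRHR; 5 min compound preincubation at RT; concentration-response over 15 points, triplicates.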

[17] = target: Androgen receptor (Homo sapiens) (UniProt P10275); test: qHTS assay to identify small molecule agonists of the androgen receptor (AR) signaling pathway in the presence of an antagonist (AID 1259381; calls by dose curve; further: nearly all actives have a fitted effect of over 15% in size)
Androgen receptor (Homo sapiens), sequence (P10275 whole entry, looked up): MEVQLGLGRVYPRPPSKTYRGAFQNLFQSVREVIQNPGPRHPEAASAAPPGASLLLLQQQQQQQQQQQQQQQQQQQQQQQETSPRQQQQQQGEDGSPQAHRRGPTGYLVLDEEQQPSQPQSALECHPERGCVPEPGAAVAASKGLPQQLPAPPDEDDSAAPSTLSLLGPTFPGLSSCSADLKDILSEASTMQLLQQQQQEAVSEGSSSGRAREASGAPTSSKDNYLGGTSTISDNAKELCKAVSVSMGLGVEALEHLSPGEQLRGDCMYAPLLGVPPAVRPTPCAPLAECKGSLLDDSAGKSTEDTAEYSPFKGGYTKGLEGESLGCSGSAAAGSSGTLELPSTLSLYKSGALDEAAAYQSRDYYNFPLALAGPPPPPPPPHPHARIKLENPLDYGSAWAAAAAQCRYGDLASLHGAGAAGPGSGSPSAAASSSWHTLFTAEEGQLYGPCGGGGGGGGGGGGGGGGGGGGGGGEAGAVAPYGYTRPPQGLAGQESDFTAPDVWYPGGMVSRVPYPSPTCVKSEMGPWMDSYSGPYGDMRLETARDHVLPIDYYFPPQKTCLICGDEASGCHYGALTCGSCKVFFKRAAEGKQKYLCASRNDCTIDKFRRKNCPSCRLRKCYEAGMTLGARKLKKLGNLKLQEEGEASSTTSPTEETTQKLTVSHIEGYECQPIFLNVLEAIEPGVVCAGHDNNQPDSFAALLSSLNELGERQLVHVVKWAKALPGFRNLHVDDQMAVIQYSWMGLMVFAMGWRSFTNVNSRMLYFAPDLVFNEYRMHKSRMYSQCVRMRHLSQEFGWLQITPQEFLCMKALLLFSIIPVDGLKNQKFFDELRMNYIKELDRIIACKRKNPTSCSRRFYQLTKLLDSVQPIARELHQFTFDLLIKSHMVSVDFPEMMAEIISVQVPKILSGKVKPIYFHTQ
Method in brief: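 Reporter-gene luminescence from MDA-kb2 cells exposed 16hr at 37C (0% CO2) to 15-point compound titrations with 3.0uM final nilutamide as AR antagonist.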

[18] = qHTS assay to identify small molecule antagonists of the progesterone receptor (PR) signaling pathway - cell viability counter screen (AID 1346798); further: series mostly up to about 92 µM; nearly all actives have a fitted effect of over 50% in size
Method in brief: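 PR-UAS-bla HEK293T cells in medium with 2% charcoal-stripped FBS were treated with compounds plus R5020 for 16 hr at 37C. Cell viability was then read by CellTiter-Glo luminescence after 30 min at room temperature in the same wells.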

[19] = qHTS assay to identify small molecule agonists of the progesterone receptor (PR) signaling pathway - cell viability counter screen (AID 1346799; calls by dose curve; further: nearly all actives have a fitted effect of over 45% in size)
Method in brief: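 PR-UAS-bla HEK293T cells, 3,000 per well in medium with 2% charcoal-stripped FBS, were preincubated 6 hr at 37C, then exposed to compounds for 16 hr; viability was read as CellTiter-Glo luminescence after 30 min at room temperature.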

[20] = target: Estrogen receptor beta (Homo sapiens) (UniProt Q92731); test: qHTS assay to identify small molecule antagonists of the estrogen receptor beta (ER-beta) signaling pathway (AID 1259378; active means well fitted inhibition curve with a large enough effect in the signal ratio in the repeat runs, not every such curve was filed as active; the % refers to the signal ratio)
Method in brief: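 ER-beta-UAS-bla HEK293T cells in 2% charcoal-stripped FBS medium treated with compound plus 1nM final 17-beta-estradiol for 16 hr at 37C. Beta-lactamase reporter read by FRET substrate fluorescence after 2 hours at room temperature.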

| Compound | outcome [1] | Potency [2] | Potency [3] | Potency [4] | Potency [5] | outcome [6] | outcome [7] | outcome [8] | outcome [9] | Potency [10] | Potency [11] | Potency [12] | outcome [13] | outcome [14] | outcome [15] | outcome [16] | Potency [17] | Potency [18] | Potency [19] | outcome [20] |
| --- | --- | --- | --- | --- | --- | --- | --- | --- | --- | --- | --- | --- | --- | --- | --- | --- | --- | --- | --- | --- |
| c1ccc2nccnc2c1 | inactive | inactive | inactive | inactive | inactive | inactive | inactive | inactive | inactive | inactive | inactive | inactive | inactive | inactive | inactive | inactive |  |  |  |  |
| C=CCCCCCCCCCCCC | inactive | inactive | inactive | inactive | inactive |  |  |  | inactive | inactive |  |  | inactive | inactive |  | inactive | inactive | inactive | inactive |  |
| O=C(/N=N/C(=O)OCc1ccccc1)OCc1ccccc1 | inactive | inactive | inactive | inactive |  |  | inactive | inactive | inactive | inactive | inactive |  |  | inactive | inactive | inactive |  | inactive |  | inactive |
| CC(C)C[C@H](NC(=O)CNC(=O)[C@H](Cc1ccc(O)cc1)NC(=O)[C@H](CO)NC(=O)[C@H](Cc1c[nH]c2ccccc12)NC(=O)[C@H](Cc1cnc[nH]1)NC(=O)[C@@H]1CCC(=O)N1)C(=O)N[C@@H](CCCN=C(N)N)C(=O)N1CCC[C@H]1C(=O)NCC(N)=O (stereo in doubt) | inactive | inactive | inactive | inactive |  | inactive |  |  |  | inactive | inactive | inactive | inactive | inactive |  | inactive |  | inactive |  |  |
| CCC(CC)CO | inactive | inactive |  | inactive | inactive | inactive | inactive | inactive | inactive | inactive | inactive | inactive | inactive | inactive | inactive | inactive | inactive | inactive | inactive |  |
| CC(CC=O)CCCC(C)(C)O (stereo unspecified) | inactive | inactive |  | inactive | inactive | inactive | inactive | inactive | inactive |  |  | inactive | inactive | inactive | inactive |  | inactive | inactive |  |  |
| Cc1cccc(OCC(O)CNC(C)(C)C)c1C (stereo unspecified) | inactive | inactive |  | inactive | 13.3 µM (active) | inactive |  |  | inactive | inactive | inactive | inactive | inactive | inactive | inactive | inactive | inactive |  | inactive |  |
| COc1cc(N)ccc1C | inactive | inactive | inactive | inactive | inactive | inactive |  | inactive | inactive | inactive | inactive |  | inactive | inactive | inactive |  |  | inactive |  |  |
